Compounds with a hit are over-represented: about 28% of the library has one in this group of screens.
CYP2C19 inhib: blockers of cytochrome P450 2C19 activity – biochemical, luminescence, ADME assay, primary screen; CYP2C19 Supersomes, luciferin-H EGE luminescence, 30 min; 96,000 compounds, 21% hits; inhibition, % at 5 µM; AID 778, 2007; P33261;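 active = CYP2C19 inhibition above a set limit at 5 µM in the primary screen, cut at about 50% in these data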
CYP2C9 inhib: blockers of cytochrome P450 2C9 activity – biochemical, luminescence, ADME assay, primary screen; 96,000 compounds, 20% hits; CYP2C9 Supersomes, luciferin-H conversion; inhibition, % at 5 µM; P11712;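 active = blocking of liver enzyme CYP2C9 beyond about 50% at 5 µM, limit read from the data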
Target sequence (P11712 whole entry, looked up): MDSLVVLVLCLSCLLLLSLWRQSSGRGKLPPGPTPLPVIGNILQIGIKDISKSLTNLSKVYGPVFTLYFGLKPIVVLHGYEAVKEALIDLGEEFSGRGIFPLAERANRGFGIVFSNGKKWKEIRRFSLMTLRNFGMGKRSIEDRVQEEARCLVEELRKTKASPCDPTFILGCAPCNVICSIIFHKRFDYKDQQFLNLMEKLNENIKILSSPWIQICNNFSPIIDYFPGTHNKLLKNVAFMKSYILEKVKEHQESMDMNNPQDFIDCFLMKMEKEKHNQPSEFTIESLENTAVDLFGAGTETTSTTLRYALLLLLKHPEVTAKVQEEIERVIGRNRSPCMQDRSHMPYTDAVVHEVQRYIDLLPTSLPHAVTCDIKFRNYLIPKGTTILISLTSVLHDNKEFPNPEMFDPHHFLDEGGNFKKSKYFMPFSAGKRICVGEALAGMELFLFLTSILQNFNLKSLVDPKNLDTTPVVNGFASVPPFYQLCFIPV
CD11b adhes enh: enhancers of CD11b/CD18 adhesion to fibrinogen, primary screen, K562 cells, luminescence. ATPlite luminescence. activation, % at 10 µM. 93,000 compounds, 0.07% hits. Integrin beta-2 (Homo sapiens) + Integrin alpha-M (Homo sapiens), P05107+P11215;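 active = 10 µM primary screen giving 50% or more activity, confirmed by 40% or more on retest at that dose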
CYP2C9 act: human CYP2C9 activators, primary screen, biochemical, luminescence; Cytochrome P450 2C9 (Homo sapiens), P11712; 96,000 compounds, 1.4% hits; recombinant CYP2C9, luciferin-H conversion; hits give high values; factor 1 = untreated enzyme, 0 = blocked; activation factor at 5 µM;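 active = activation factor of 2 or more for CYP2C9 at a 5 µM dose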
CYP2C19 activ: human CYP2C19 activators, primary screen, biochemical, luminescence; AID 1025, 2008; activation factor at 5 µM; 96,000 tested, under 10 active; recombinant CYP2C19, luciferin-H EGE luminescence; hits give high values; 0 = fully inhibited enzyme, 1 = untreated enzyme;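 active = activation factor of at least 2 at 5 µM in the primary screen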
Mac1 fbg inh: inhibitors of CD11b/CD18 adhesion to fibrinogen, primary screen, K562 cells, luminescence; Integrin beta-2 (Homo sapiens) + Integrin alpha-M (Homo sapiens), P05107+P11215; ATPlite luminescence; Mn2+ added to activate the integrin; inhibition, % at 10 µM; 93,000 compounds, 0.54% hits; AID 1497, 2009;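 active = primary inhibition of 50% or more at 10 µM, then 40% or more on retest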
Hits are given with their value; – = inactive; · = no result given.

SMILES	CYP2C19 inhib	CYP2C9 inhib	CD11b adhes enh	CYP2C9 act	CYP2C19 activ	Mac1 fbg inh
COC(=O)c1ccc(CSc2nccn2C)cc1	65	–	–	–	–	–
CCC(=O)Nc1nnc(SCCOC)s1	–	–	–	–	–	–
O=C(COC(=O)C1(c2ccc(F)cc2)CCCC1)NC1CC1	55	–	–	–	–	–
O=C(c1ccc2c(c1)OCO2)N1CCc2ccccc2C1	100	–	–	–	–	–
NNC(=O)CNC(=O)c1cccc(Br)c1	–	–	–	–	–	–
Cc1ccc(C(=O)NCc2ccc(Cl)cc2)o1	53	–	–	–	–	–
CCN1CCN(C(c2ccc(OC)c(OC)c2)c2nnnn2C(C)(C)C)CC1 (stereo not drawn)	–	–	–	–	–	–
COc1ccc(-c2cc3ccccc3n2CC(O)CN2CCN(CCO)CC2)cc1 (stereo not drawn)	–	–	–	–	–	–
Cc1ccccc1-c1noc(-c2ccccc2F)n1	–	–	–	–	–	–
Cc1ccc(C(c2sc3ncnn3c2O)N2CC(C)CC(C)C2)cc1 (stereo not drawn)	76.1	–	–	–	–	–
c1ccc(-c2nc3cc4ccccc4cc3[nH]2)nc1	80	–	–	–	–	–
Cc1noc(C)c1S(=O)(=O)N1CCN(c2ccccc2)CC1	80.4	69.4	–	–	–	–
CCOC(=O)c1sc(=S)n(-c2ccccc2Cl)c1SC	–	–	–	–	–	–
CC(C)(C)C(=O)Nc1nnc(SCC(=O)NCc2ccco2)s1	·	·	–	·	·	–
Cc1cc(=O)oc(C)c1C(=O)n1nc(C)c2c1C[C@@H]1[C@H]2C1(C)C	–	61.9	–	–	–	–
Cc1cc(C)c[n+](C(C)C(=O)c2ccc(-c3ccccc3)cc2)c1 (stereo not drawn)	·	·	–	·	·	–
O=C1CC(=O)C(n2cncn2)C(c2ccc(Cl)cc2Cl)C1 (stereo not drawn)	–	74	–	–	–	–
CCN1CCN(c2nc3ccccc3nc2C(C#N)S(=O)(=O)c2ccc(C)c(C)c2)CC1 (stereo not drawn)	–	–	–	–	–	–
CCCCCCn1c(=O)c(-c2ccccc2)c(O)c2ccccc21	–	76	–	–	–	–
O=C(Cn1[nH]c(=O)c2ccccc2c1=O)N1CC=C(c2ccccc2)CC1	81	67	–	–	–	–
O=S1(=O)c2cccc3cccc(c23)N1Cc1ccc(-c2nnco2)cc1	68	53	–	–	–	–
CCNC(=O)N1c2ccc(OC)cc2C(C)=CC1(C)C	–	–	–	–	–	–
COc1ccc2nc(SCC(=O)NC(C)(C)C)[nH]c2c1	85	66	–	–	–	–
CCN1CCN(c2cc(=O)n(-c3cc(Cl)ccc3C)c(=O)[nH]2)CC1	–	60	–	–	–	–
Cc1ccn2cc(CNS(=O)(=O)c3ccc4c(c3)OCCO4)nc2c1	–	–	–	–	–	–
SMILES	CYP2C19 inhib	CYP2C9 inhib	CD11b adhes enh	CYP2C9 act	CYP2C19 activ	Mac1 fbg inh
CC1=C(C(N)=O)C(c2ccco2)C(C(N)=O)=C(C)N1	–	–	–	–	–	–
Cc1cccc(NC(=O)CCn2nc(C)cc2C)c1	71	–	–	2.6	–	–
O=C(COc1ccccc1)Nc1ccc(-c2nnc(-c3ccco3)o2)cc1	–	–	–	–	–	–
Cc1cc([N+](=O)[O-])nn1CC(=O)NCc1cccs1	–	–	–	–	–	–
CN(C)c1ccc(CNC(=O)CN(C)S(=O)(=O)c2cccc3cccnc23)cc1	70	–	–	–	–	–
COc1ccc(CCNS(=O)(=O)c2ccc3c(c2)OCCO3)cc1	76	–	–	–	–	–
CCNC(=O)C(=O)NCCc1ccc(Cl)cc1	58.6	–	–	–	–	–
CCOc1cc(/C=N/n2cnnc2)cc(Br)c1O	–	–	–	–	–	–
O=[N+]([O-])c1ccc(-c2cc(-c3ccncc3)nc3ccc4ccccc4c23)cc1	–	–	–	–	–	–
CCOC(=O)N1CCN(C(=O)c2ccc3nc(N4CCCCC4)sc3c2)CC1	–	–	·	–	–	·
CSc1cccc(NC(=O)CN(c2cccc(C)c2)S(C)(=O)=O)c1	72	62	–	–	–	–
N#C/C(=C/c1ccc(N2CCCCC2)o1)c1cccc(F)c1	–	–	–	–	–	–
CC(Sc1nncn1C)C(=O)Nc1nnc(-c2ccccc2)s1 (stereo not drawn)	–	51	–	–	–	–
CCOC(=O)C1=C(N)Oc2cc(O)ccc2C1c1cccnc1 (stereo not drawn)	89.2	90.5	–	–	–	–
N=c1c2c3c(sc2nc2n1CCC2)CCCC3	–	–	–	–	–	–
COC(=O)CNC(=O)CCCCC(=O)NCC(=O)OC	–	–	–	–	–	–
COc1ccc(C2(C(=O)NC3CCCCC3)CCOCC2)cc1OC	–	–	–	–	–	–
COc1ccc2c(c1)-c1c(ssc1=S)C(C)(C)N2C(=O)CSC1=NCCS1	72	73	–	–	–	–
Cn1c(NCc2cccs2)nc2ccccc21	52.5	–	–	–	–	–
CSC1=NCCN1C(=O)c1ccc(Br)o1	–	–	–	–	–	50.8
NS(=O)(=O)c1ccc(CNC(=O)CC23CC4CC(CC(C4)C2)C3)cc1	–	–	–	–	–	–
CCCCOc1ccc(C(=O)OC2CC(C)N(C)CC2C)cc1 (stereo not drawn)	–	–	–	–	–	–
CCOC(=O)CSc1cc(C(F)(F)F)nc(-c2ccccn2)n1	–	–	·	–	–	·
COc1ccc(C2=CC(=O)OC3(CCCC3)O2)cc1	–	–	–	–	–	–
CCOC(=O)N1CCN(C(=O)COc2ccc3c(c2)C(=O)CC2(CCN(C(C)=O)CC2)O3)CC1	–	–	–	–	–	–
SMILES	CYP2C19 inhib	CYP2C9 inhib	CD11b adhes enh	CYP2C9 act	CYP2C19 activ	Mac1 fbg inh
CC(=O)c1cccc(N(C(=O)c2ccccn2)C(C(=O)NC2CCCCC2)c2cccs2)c1 (stereo not drawn)	–	–	–	–	–	–
CCOC(=O)c1c(C)[nH]c(C(=O)COC(=O)c2ccncc2)c1C	–	91.6	–	–	–	–
O=C(Nc1cc(Cl)ccc1Oc1ccccc1)c1ccccc1F	·	·	–	·	·	–
COc1cc(-c2nc3cnccn3c2Nc2c(C)cccc2C)ccc1O	99.1	53.1	–	–	–	–
O=C(O)C1CCCN1S(=O)(=O)c1cccs1 (stereo not drawn)	–	–	–	–	–	–
Cn1c2c(c(=O)n(C)c1=O)C(C(F)(F)F)(C(F)(F)F)N=C(c1ccc(Cl)cc1)N2	–	89	·	–	–	·

Screening data: PubChem BioAssay, Sanford-Burnham Center for Chemical Genomics
